PHOSPHO1 block – inhibitors of human PHOSPHO1 phosphatase | AID 1565 | hit rate 1.1% among 290,000 | Q8TCT1 | inhibition, % at 13.3 µM | recombinant PHOSPHO1, absorbance phosphatase assay; in the data active = inhibition above about 60%
Target sequence (Q8TCT1 whole entry, looked up): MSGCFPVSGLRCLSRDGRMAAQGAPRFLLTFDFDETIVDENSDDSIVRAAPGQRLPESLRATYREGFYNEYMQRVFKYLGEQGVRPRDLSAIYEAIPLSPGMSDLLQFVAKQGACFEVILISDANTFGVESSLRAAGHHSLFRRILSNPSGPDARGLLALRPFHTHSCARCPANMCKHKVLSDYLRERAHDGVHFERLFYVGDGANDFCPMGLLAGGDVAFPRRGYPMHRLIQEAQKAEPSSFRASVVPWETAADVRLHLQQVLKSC
APOBEC3A inh – inhibitors of human APOBEC3A DNA deaminase | hit rate 0.41% among 330,000 | recombinant A3A, FAM/TAMRA ssDNA deamination fluorescence | inhibition, % at 20 µM;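 active = at least 40% inhibition at 20 µM here, with at most 30% in a related deaminase screen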;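 also: plate controls were A3A with DMSO for no effect and wells lacking A3A enzyme for full effect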
Target sequence (P31941 whole entry, looked up): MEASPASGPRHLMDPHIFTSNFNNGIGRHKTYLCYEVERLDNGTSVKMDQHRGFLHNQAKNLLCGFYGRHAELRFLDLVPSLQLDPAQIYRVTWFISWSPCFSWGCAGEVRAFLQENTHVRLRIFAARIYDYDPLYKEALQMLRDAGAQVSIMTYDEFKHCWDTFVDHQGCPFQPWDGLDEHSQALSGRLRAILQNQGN
A3G deaminase – APOBEC3G (human) deaminase inhibition. inhibition, % at 20 µM. hit rate 0.28% among 330,000. Q9HC16. AID 493012. recombinant A3G, ssDNA deamination FAM/TAMRA fluorescence;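 active = inhibition of at least 40% at 20 µM, with no more than 30% in the related APOBEC3A deaminase screen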;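 also: plate controls were DMSO wells with A3G for no effect and wells lacking A3G enzyme for full effect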
aDG glyco act – alpha-DG glycosylation activation. Pro5-aDG cells, alpha-DG glycosylation AlphaScreen (IIH6); 0% Pro5, 100% B10-LARGE cell signal. activation, % at 10 µM. hit rate 0.22% among 360,000;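 active = activation of at least 8% versus controls, or a plate z-score of at least 8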;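 also: Pro5 are CHO cells carrying HIG-tagged alpha-DG that lacks glycosylation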
ALR H2O2 inh – inhibitors of human sulfhydryl oxidase ALR; P55789; purified ALR, DTT oxidation, H2O2 HRP-luminol luminescence; inhibition, % (test concentration not listed); hit rate 3.8% among 290,000;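 active = mean replicate inhibition above about 79%, with every replicate also reaching it, limit read from the data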
rCAG binder – r(CAG) repeat RNA binding | TO-PRO-1 dye displacement fluorescence | inhibition, % at 3 µM | hit rate 1.3% among 370,000 | AID 651821;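 active = inhibition above the plate cutoff, the mean of all test compounds on that plate plus 3 SD, cut at about 35% in these data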;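 also: 0% = DMSO alone and 100% = 100 µM mitoxantrone as full dye displacement; higher means more dye released from RNA so lower well fluorescence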
* hit, by the source's call; ? = inconclusive; . = no result given. Hits are enriched below; roughly 5.4% of the tested compounds scored in any of these assays.

SMILES	PHOSPHO1 block	APOBEC3A inh	A3G deaminase	aDG glyco act	ALR H2O2 inh	rCAG binder
Cc1occc1C(=O)NCCCCc1ccccc1	21.4	1.9	-2.8	-0.3	98.0*	6.1
Cc1cccc(NC(c2ccc(O)cc2)c2ccc3ccc(C)nc3c2O)n1 (centres undefined)	63.0*	-2.6	1.4	0.3	-37.8	2.4
S=C(Nc1ccc(N2CCOCC2)cc1)Nc1ccc2snnc2c1	59.8	0.9	-1.1	-0.2	94.9*	3.8
CC1(C(=O)O)COC(c2ccc([N+](=O)[O-])cc2)OC1 (centres undefined)	0.3	1.2	-1.1	-0.2	-14.8	3.3
C=CCN1C(=O)c2n[nH]c(C(C)C)c2C1c1ccc2c(c1)OCO2 (centres undefined)	.	.	.	.	.	-1.7
Nn1c(SCC(=O)Nc2ccc3c(c2)OCCO3)nncc1=O	9.4	-1.1	-7.4	0.2	89.5*	4.5
COc1ccc([C@H]2OC(=O)C[C@@H]2C(=O)N2CCN(c3ccccc3Cl)CC2)cc1OC	.	.	.	.	.	1.7
CCN(CC)c1ccc(NC(=O)CN2CCN(c3ccccc3F)CC2)cc1	-45.1	-0.9	-6.5	-0.2	99.1*	-5.9
CC(Nc1ccccc1)c1cc(Cl)ccc1O (centres undefined)	2.0	-2.5	-4.5	0.0	98.9*	0.0
CCOC(=O)[C@@H]1CSCCS(=O)(=O)N1Cc1ccccc1	.	.	.	.	.	0.9
CCOC(=O)CSc1nc2c(sc(=S)n2-c2ccccc2)c(=O)[nH]1	-0.2	-5.5	-6.0	0.1	-0.7	25.8
Cc1nn(-c2ccccc2)c2sc(C(=O)N3CCN(S(=O)(=O)c4ccc(Br)s4)CC3)cc12	.	.	.	.	.	7.9
Cc1ccc2nc(-c3cccc(S(=O)(=O)N4CC(C)OC(C)C4)c3)cn2c1 (centres undefined)	38.0	-6.0	-8.9	0.9	98.1*	-1.7
CN(C)c1ccc(NC(=O)c2sc(SCC(=O)Nc3nccs3)nc2N)cc1	67.3*	-3.5	-1.5	0.0	12.4	8.4
COC(=O)[C@]12C[C@H](CC(=O)NCCCN3CCCC3=O)C(=O)N(Cc3ccccc3)C1=C[C@H](C(C)C)O[C@@H]2C1CC1	.	.	.	.	.	-0.9
N#CCC1(O)C(=O)Nc2ccccc21 (centres undefined)	.	.	.	.	.	-0.2
COC(=O)[C@]12C[C@H](CC(=O)NCc3ccc(OC)c(OC)c3)C(=O)N(CCc3ccc(OC)c(OC)c3)C1=C[C@H](COCc1ccccc1)O[C@@H]2C	.	.	.	.	.	2.0
COc1cccc(NC(=O)CSc2nc(=O)n(Cc3ccncc3)c3c2CCCC3)c1	.	3.6	-2.8	0.0	1.0	2.1
CCn1cnc2cc(NCc3ccc(C)cc3)ccc21	19.8	-4.7	-2.0	0.6	86.5*	-6.7
COc1ccc(-c2nc(SCC(=O)NCc3ccco3)c(-c3ccccc3)[nH]2)cc1OC	62.9*	-1.8	-3.3	-0.2	?	3.5
CC1(C)CC(NC(=O)c2ccccc2NS(=O)(=O)c2ccc(Br)cc2)CC(C)(C)N1	.	.	.	0.0	.	1.5
O=C(Nc1ccc2snnc2c1)N1CCN(c2ccccc2)CC1	-33.3	-3.9	-4.5	0.0	98.7*	1.9
CCCCNC(=O)[C@H]1C[C@H]1[C@@H](O)[C@H](CO)NC(=O)[C@H](COCc1ccccc1)NC(=O)OC(C)(C)C	15.2	-1.3	-1.7	0.1	0.5	-12.1
O=C(C1CCCN1S(=O)(=O)c1ccccc1[N+](=O)[O-])N1CCN(c2ccccc2)CC1 (centres undefined)	.	.	.	.	.	6.7
Cc1ccc(-c2nnc(Sc3nc4ccccc4o3)c3ccccc23)cc1	-10.0	-6.4	-5.8	0.6	3.4	3.6
SMILES	PHOSPHO1 block	APOBEC3A inh	A3G deaminase	aDG glyco act	ALR H2O2 inh	rCAG binder
Cn1cnnc1SCC(=O)N1CCC(Cc2ccccc2)CC1	63.4*	20.9	2.5	-0.4	-17.9	3.2
CCOc1ccccc1NC(=S)NCc1ccco1	82.1*	-3.9	-8.0	0.1	8.5	4.4
Cc1[nH]c2ccccc2c1/C=N/NC(=O)Cc1cccs1	19.1	2.9	-1.2	-0.3	93.9*	4.4
O=C(CN1CCN(S(=O)(=O)c2ccc(F)cc2)CC1)c1ccc(O)c(O)c1	-0.7	-7.4	24.4	0.3	.	7.1
Cc1ccc(C)c(Nc2nc3nonc3nc2N2CCOCC2)c1	61.1*	-2.4	-7.1	-0.2	-3.3	-2.1
CC(=O)Nc1cc(-c2ccc(CO)cc2)cn2c(-c3ccc(F)c(Cl)c3)cnc12	.	.	.	-0.4	.	6.3
Cc1cc(NC(=O)c2ccc(NS(=O)(=O)c3ccccc3)cc2)no1	.	.	.	.	.	4.7
O=S(=O)(c1ccc(Cl)cc1)N1CCSC1c1ccco1 (centres undefined)	68.2*	3.2	-6.6	-0.3	4.5	4.2
N#C/C(=C/c1cccnc1)c1ccccc1	18.3	-5.6	-3.7	0.0	-5.4	1.2
Cc1ccc(S(=O)(=O)Nc2c(O)ccc3ccccc23)cc1	.	0.3	4.8	1.0	88.4*	.
CCOC(=O)c1ccc(NC(=O)CC2C(=O)OCCN2CC)cc1 (centres undefined)	27.7	-3.7	-4.5	0.4	1.0	6.2
CCN(C(=O)c1c(C)cc(=O)oc1C)c1ccc2c(c1)OCO2	18.5	2.6	-1.3	-0.2	.	-1.2
O=C(CCl)NCc1c(Cl)cccc1-n1cccc1	25.8	0.6	-4.3	0.4	96.1*	-1.6
CC(/C=C(\NC(=O)c1ccccc1)C(=O)N=Nc1c(O)[nH]c2ccc(C)cc12)=C\c1ccccc1	91.1*	-1.9	-3.7	-0.8	2.1	10.8
C=CCN1[C@H](CO)[C@H](c2ccc(Br)cc2)[C@@H]1C#N	.	.	.	.	.	1.8
Cc1cc(N2CCOCC2)nc2ccc(NC(=S)NCc3ccc4c(c3)OCO4)cc12	-9.9	-4.3	-6.0	-0.2	98.8*	8.6
Cc1cccc(C=NNc2cc(C)c3cccc(C)c3n2)n1	.	.	.	.	.	4.7
O=C(c1ccccc1)c1ccc(C(=O)N2CCN(c3ccc(O)cc3)CC2)cc1	.	-7.5	-3.9	0.1	99.4*	7.3
C[C@H](O)[C@@H]1C(=O)N2CCc3c([nH]c4c(-c5ccccc5)cccc34)[C@@H]2C[C@@H]1N(C)C(=O)c1ccccc1F	.	.	.	.	.	6.6
CCOC(=O)N1CCN(C(=O)c2ccc3c(c2)N(Cc2ccccc2)CCS3)CC1	4.7	-3.6	-8.5	-0.1	98.1*	0.6
O=C(O)Cc1sc(-c2ccccc2Cl)nc1-c1ccccc1	-23.6	-1.2	-4.3	-0.3	98.9*	16.7
COC(=O)[C@]12C=CCN1[C@H](c1ccc(OC)c(OC)c1)c1c(c3ccccc3n1S(=O)(=O)c1ccc(C)cc1)C2	.	.	.	.	.	12.4
COC(=O)C1=C(C)N(C)C(=NCc2cccc(C(F)(F)F)c2)NC1c1cccc(F)c1 (centres undefined)	.	.	.	.	.	7.7
O=C1Cn2nnc(-c3ccccc3)c2C2c3cc(Br)ccc3CCN12 (centres undefined)	.	.	.	.	.	3.1
O=C(CSCc1ccc(F)cc1)N1CCN(c2ccc(F)cc2)CC1	-2.7	4.2	-0.1	0.1	97.8*	-5.0
CCCC(=O)Nc1ccc(-c2csc(N/N=C\c3ccncc3)n2)cc1	13.9	-2.8	-7.0	-0.3	97.9*	18.7
Cc1nnc(SCc2cnc(-c3ccc(C(C)C)cc3)s2)n1C	8.8	-4.2	-1.8	0.1	98.3*	-6.9
O=C1OCCN1CCNCc1cn(-c2ccc(F)cc2)nc1-c1ccccc1Cl	60.1*	1.1	-10.6	0.1	-7.1	-1.2
Cc1ccccc1-c1cccc2c3c([nH]c12)[C@@H]1C[C@H]2[C@@H](CN1CC3)[C@H](C)ON2C	.	.	.	.	.	4.6

Source: PubChem BioAssay (several laboratories)
